Data published in the supplement of paper PMC11001985.

compound: C#CCNC(=O)CCSSCCC(=O)NCCc1ccc(C=O)c(C=O)c1; test: lysine labeling ratio R10:1 (500 µM / 50 µM probe), SILAC-ABPP in living cells; higher = lower intrinsic lysine reactivity toward the probe, active = 2 or less; conditions: HeLa; probe concentrations 500 vs 50 µM
Method in brief: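 An alkyne-tagged lysine probe with a disulfide linker labelled living HeLa cells in PBS at room temperature at either 50 µM or 500 µM, using SILAC light and heavy cells in forward and reverse label swaps. Lysates were mixed, clicked to biotin-azide, trypsin-digested, enriched on neutravidin, DTT-released, alkylated and measured by LC-MS/MS on a TIMS-TOF Pro. Each lysine's R is the filtered median high-probe/low-probe MS1 peptide ratio, combined as the median over forward and reverse replicates, with 20 as the upper limit.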

Sequence of UniProt Q15149 (Q15149 whole entry): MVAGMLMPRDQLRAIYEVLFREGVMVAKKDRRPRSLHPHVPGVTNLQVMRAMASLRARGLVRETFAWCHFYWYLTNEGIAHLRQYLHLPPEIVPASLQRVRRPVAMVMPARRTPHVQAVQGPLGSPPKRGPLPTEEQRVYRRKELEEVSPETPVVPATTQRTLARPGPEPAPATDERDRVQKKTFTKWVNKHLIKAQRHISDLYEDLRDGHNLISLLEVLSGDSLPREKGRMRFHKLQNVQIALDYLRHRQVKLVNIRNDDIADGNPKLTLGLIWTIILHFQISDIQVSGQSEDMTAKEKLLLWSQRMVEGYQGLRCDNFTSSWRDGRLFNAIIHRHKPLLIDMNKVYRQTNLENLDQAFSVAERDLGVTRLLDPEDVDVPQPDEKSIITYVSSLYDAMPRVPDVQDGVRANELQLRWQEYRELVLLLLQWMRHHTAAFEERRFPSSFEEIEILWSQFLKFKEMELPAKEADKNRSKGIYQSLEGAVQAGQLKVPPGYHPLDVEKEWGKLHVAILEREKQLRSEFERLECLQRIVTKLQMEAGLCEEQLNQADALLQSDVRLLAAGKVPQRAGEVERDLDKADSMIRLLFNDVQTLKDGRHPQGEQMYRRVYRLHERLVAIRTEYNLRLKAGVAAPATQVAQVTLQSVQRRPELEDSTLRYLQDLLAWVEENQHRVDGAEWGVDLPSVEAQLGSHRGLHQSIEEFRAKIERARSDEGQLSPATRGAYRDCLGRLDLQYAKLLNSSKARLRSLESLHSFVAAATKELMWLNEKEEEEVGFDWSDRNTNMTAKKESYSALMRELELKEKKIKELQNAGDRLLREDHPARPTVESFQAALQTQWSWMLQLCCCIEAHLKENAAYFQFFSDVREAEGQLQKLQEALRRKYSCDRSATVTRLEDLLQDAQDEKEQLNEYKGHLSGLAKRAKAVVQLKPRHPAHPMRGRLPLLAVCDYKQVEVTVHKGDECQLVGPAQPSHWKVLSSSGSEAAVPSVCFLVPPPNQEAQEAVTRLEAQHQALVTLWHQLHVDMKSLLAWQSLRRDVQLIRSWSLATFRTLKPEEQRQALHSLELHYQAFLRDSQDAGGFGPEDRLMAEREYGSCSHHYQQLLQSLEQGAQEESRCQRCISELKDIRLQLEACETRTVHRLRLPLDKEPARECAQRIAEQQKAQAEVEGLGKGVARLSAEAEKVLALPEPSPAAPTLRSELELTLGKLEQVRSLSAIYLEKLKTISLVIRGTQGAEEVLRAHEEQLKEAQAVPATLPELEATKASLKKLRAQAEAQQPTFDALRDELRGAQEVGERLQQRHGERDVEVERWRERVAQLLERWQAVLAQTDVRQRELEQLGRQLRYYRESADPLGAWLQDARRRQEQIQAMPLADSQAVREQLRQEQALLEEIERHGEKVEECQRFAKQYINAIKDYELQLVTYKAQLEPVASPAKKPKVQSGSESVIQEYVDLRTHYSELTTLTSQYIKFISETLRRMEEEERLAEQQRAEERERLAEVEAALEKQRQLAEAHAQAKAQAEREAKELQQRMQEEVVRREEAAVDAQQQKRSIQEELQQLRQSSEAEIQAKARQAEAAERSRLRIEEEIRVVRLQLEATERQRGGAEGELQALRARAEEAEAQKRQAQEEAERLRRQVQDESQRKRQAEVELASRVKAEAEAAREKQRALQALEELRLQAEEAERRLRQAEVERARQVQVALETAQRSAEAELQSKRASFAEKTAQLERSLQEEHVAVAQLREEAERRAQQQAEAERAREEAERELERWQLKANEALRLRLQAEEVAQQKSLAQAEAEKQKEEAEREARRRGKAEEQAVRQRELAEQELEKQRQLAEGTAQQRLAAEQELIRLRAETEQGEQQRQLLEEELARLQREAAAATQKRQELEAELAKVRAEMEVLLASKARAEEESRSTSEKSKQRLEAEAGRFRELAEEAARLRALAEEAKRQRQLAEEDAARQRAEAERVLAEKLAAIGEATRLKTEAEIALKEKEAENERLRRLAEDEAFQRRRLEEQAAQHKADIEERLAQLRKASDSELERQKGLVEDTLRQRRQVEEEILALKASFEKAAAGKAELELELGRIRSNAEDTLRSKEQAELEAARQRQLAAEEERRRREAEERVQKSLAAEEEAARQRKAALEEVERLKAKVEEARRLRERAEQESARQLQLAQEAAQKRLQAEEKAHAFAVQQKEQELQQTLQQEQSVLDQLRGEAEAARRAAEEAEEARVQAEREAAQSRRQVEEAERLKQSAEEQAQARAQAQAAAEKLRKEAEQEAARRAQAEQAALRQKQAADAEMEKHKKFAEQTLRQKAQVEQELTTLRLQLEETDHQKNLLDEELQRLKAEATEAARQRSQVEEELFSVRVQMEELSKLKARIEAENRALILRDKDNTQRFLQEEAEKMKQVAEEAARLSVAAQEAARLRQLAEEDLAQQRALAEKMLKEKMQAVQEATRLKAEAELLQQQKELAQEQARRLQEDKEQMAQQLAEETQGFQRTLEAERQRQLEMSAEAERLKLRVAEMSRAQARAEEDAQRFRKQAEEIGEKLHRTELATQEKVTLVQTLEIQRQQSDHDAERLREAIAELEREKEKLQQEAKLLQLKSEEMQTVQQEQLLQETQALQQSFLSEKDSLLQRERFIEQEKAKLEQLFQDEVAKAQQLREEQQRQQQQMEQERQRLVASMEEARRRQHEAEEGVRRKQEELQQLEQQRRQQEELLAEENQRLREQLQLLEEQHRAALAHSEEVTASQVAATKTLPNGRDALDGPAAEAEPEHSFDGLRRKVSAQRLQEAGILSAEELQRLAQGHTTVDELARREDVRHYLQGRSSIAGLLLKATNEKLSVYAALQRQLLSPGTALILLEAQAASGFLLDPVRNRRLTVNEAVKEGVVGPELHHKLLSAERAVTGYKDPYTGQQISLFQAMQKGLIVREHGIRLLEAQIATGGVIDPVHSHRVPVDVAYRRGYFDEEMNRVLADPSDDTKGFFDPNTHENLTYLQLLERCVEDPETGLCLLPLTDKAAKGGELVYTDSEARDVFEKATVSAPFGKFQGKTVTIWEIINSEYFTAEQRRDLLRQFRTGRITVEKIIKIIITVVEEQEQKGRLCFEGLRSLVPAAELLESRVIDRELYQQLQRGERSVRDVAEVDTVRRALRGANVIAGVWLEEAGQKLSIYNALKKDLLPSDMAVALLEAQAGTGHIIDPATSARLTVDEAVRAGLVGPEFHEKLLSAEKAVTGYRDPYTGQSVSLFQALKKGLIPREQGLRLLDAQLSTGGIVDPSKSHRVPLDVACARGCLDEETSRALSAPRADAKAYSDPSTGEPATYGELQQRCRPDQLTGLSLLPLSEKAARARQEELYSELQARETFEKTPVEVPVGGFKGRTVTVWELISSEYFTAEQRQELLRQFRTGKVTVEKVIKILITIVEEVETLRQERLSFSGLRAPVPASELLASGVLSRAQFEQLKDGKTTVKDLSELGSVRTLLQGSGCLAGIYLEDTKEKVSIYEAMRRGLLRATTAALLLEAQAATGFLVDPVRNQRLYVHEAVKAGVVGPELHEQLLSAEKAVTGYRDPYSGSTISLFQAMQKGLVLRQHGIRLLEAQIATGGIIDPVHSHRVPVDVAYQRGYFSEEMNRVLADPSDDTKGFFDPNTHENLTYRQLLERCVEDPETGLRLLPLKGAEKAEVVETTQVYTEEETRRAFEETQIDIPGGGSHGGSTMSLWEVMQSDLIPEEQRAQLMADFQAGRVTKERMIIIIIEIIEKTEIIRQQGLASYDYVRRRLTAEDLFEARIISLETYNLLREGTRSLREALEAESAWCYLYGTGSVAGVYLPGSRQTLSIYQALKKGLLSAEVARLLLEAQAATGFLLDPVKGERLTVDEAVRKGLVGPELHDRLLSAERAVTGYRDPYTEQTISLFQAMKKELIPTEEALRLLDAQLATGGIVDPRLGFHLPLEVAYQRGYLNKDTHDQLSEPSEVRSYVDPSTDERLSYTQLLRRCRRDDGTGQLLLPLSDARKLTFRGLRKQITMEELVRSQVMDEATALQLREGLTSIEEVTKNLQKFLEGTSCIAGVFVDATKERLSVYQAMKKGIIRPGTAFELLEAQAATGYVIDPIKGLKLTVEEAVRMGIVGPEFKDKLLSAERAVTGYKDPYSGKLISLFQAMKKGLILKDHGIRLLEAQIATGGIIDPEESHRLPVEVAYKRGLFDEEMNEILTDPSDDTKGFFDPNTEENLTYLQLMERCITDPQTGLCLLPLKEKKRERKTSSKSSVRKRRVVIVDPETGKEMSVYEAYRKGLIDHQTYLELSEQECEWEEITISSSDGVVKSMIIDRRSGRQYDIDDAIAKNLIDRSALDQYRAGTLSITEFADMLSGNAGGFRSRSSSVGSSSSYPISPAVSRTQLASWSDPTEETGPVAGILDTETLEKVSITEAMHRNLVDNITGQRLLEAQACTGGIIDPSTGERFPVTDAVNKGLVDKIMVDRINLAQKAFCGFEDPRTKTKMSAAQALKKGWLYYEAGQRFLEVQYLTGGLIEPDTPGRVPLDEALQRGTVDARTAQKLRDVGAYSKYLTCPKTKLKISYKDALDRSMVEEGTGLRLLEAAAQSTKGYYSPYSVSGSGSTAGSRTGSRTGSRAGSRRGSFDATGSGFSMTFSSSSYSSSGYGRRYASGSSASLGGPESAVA
Sequence of UniProt P50502 (P50502 whole entry): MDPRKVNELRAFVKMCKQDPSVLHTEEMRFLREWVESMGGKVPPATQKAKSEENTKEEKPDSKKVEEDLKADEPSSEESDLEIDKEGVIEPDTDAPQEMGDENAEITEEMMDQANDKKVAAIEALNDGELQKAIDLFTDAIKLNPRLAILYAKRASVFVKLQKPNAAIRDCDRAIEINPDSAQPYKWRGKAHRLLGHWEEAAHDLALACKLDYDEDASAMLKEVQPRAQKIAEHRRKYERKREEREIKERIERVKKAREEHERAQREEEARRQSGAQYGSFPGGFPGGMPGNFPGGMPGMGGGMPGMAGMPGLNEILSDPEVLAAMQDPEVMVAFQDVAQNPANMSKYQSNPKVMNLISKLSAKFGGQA

Lysine labeling ratio R10:1, active:
CHCHD3 (lysine site: K37) (UniProt Q9NX63) 1.57
RUVBL1 (lysine site: K182) (UniProt Q9Y265) 0.748
EGFR (lysine site: K487) (UniProt P00533) 1.61
ATAD3B (lysine site: K104) (UniProt Q5T9A4) 0.547
M6PR (lysine site: K99) (UniProt P20645) 1.86
RPS5 (lysine site: K47) (UniProt P46782) 1.01
UniProt P55285 (lysine site: K418) 1.1

Lysine labeling ratio R10:1, inactive:
UniProt Q15149 (lysine site: K1908) 3.91
FN1 (lysine site: K2072) (UniProt P02751) 9.06
UniProt Q6NZI2 (lysine site: K258) 9.27
Q95604 (lysine site: K145) (UniProt P10321) 2.39
UniProt Q15149 (lysine site: K3849) 8.61
ACTN4 (lysine site: K643) (UniProt O43707) 7.08
GSN (lysine site: K193) (UniProt P06396) 2.07
THBS1 (lysine site: K300) (UniProt P07996) 2.22
RPS19 (lysine site: K7) (UniProt P39019) 4.55
ST13 (lysine site: K230) (UniProt P50502) 4.87
CDH2 (lysine site: K699) (UniProt P19022) 10.6
HSP90B1 (lysine site: K97) (UniProt P14625) 5.42
LMAN1 (lysine site: K407) (UniProt P49257) 3.11
UniProt Q9UKX5 (lysine site: K256) 5.46
UniProt P62826 (lysine site: K99) 2.78
SPTBN1 (lysine site: K1939) (UniProt Q01082) 3.41
